From the supplement of paper PMC12808144

These molecules were tested on Mel-DCC-11-R (assay: cell viability relative to DMSO control (fraction of DMSO control); higher = less cytotoxic, active = 0.8 or less). Conditions: 1 µM; 120 h; vemurafenib co-treatment 8 µM.
Procedure, shortened: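 Luminescence from ATPlite 1step was read after 120 h in 384-well plates carrying 315 approved anti-cancer drugs (TargetMol), acoustically pre-spotted to give 1 µM in duplicate. Cells were seeded in 40 µl per well: 2500/well NHEM-hTERT immortalized melanocytes and 1500/well patient-derived Mel-DCC-11 and Mel-DCC-11-R, its resistant subline, which was assayed alone and with 8 µM of its selecting drug. Viability was normalised to vehicle-treated controls and averaged across duplicate wells.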

SMILES	cell viability
O=C(/C=C\n1cnc(-c2cc(C(F)(F)F)cc(C(F)(F)F)c2)n1)NNc1cnccn1 [Selinexor]	0.678 (active)
Nc1nc(=O)c2c(CCc3ccc(C(=O)N[C@@H](CCC(=O)O)C(=O)O)cc3)c[nH]c2[nH]1 [Pemetrexed acid]	0.964 (inactive)
O=NN(CCCl)C(=O)NCCCl [Carmustine]	1.02 (inactive)
COc1ccc(-c2cc(=S)ss2)cc1 [Anethole trithione]	1.13 (inactive)
CCCCCCCCCCCCCCCCCCOCC(O)CO (stereo not given) [Batyl alcohol]	0.995 (inactive)
